# Screens (PubChem)
# Hits are enriched below; roughly 2.2% of the tested compounds scored in any of these assays.
# FUS suppressor: qHTS for Suppressors of FUS Proteinopathy: Primary screen using FUS-linked yeast assay. S. cerevisiae FUS-expressing, growth rescue, OD600, 24 h. hit rate 0.24% among 390,000. AID 1347120, 2019. Potency, µM (highest dose often 76.6 µM), most hits filed as activators; also: nearly all actives have a fitted effect of over 55% in size
#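 S. cerevisiae expressing FUS from galactose induction served as the toxicity model. Growth after 24hr at 30C, read as absorbance at 600 nm, indicates suppression of toxicity; compounds dosed at several concentrations.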
# Abeta yeast res: qHTS for compounds that reverse cellular toxicity of Amyloid beta (A-beta) peptide in yeast: Primary Screen; yeast expressing A-beta42, growth rescue, OD600, 48 h; response scale: 0% DMSO, 100% iron-clioquinol control; Potency, µM (top dose mostly 46.1 µM), actives largely listed as activators; hit rate 0.063% among 410,000; AID 1347071, 2019; also: nearly all actives have a fitted effect of over 55% in size
#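 Yeast A-beta toxicity model in growth medium with pinned compounds, 48 h at 30 C; growth read as absorbance at 600 nm. Normalized to FeCl3/clioquinol equimolar mix (positive) and DMSO (negative).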
# aSyn rescue: qHTS of alpha-syn Inhibitors | Yeast expressing alpha-synuclein, growth rescue, BacTiter-Glo, 24 h | hit rate 0.14% among 370,000 | Potency, µM (doses to about 46.1 µM), actives largely listed as activators; also: nearly all actives have a fitted effect of over 65% in size
#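 Screening used galactose-induced yeast with toxic alpha-synuclein levels, exposed to compound for 24 hr at 30 deg C. Cell growth, read with BacTiter-Glo luminescence, gave the measured signal.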
# TDP43 rescue: qHTS of TDP-43 Inhibitors; TDP-43 expressing yeast growth rescue, BacTiter-Glo, 24 h; Potency, µM (titrated, usually from 46.1 µM), actives largely listed as activators; hit rate 1.8% among 410,000; AID 652104, 2013; also: nearly all actives have a fitted effect of over 50% in size
#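 Luminescence from BacTiter-Glo reports growth of TDP-43-expressing yeast after 24 hr at 30 deg C with compound. Cells were raffinose-pregrown to mid-log, then seeded in galactose medium at OD600=0.02.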
# Mito fusion yeast: qHTS Assay for Small Molecule Inhibitors of Mitochondrial Division or Activators of Mitochondrial Fusion; hit rate 0.23% among 320,000; S. cerevisiae fusion-defective mutant growth rescue, CellTiterGlo 48 h; Potency, µM (series often up to 46.1 µM), hits mostly activators; also: nearly all actives have a fitted effect of over 45% in size
#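 Growth-rescue viability read-out: after 48 h at the non-permissive 37C in glycerol/ethanol YPEG, yeast mitochondrial fusion mutants are measured by CellTiterGlo luminescence; compounds (23 nl pinned per well) restoring growth score as division inhibitors or fusion activators.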
# A number is an active result; – = inactive; ? = inconclusive; · = no result shown; ! = not confirmed by another sample; [ ] = remark or other dose. Calls follow the shape of the dose curve; as a rule, active = well fitted curve in the direction sought with a large enough effect; inconclusive = small, poorly fitted or top-dose-only effect, or another doubt; inactive = no such curve, though single readings can be large; an effect the other way counts as inactive or inconclusive.
SMILES,FUS suppressor,Abeta yeast res,aSyn rescue,TDP43 rescue,Mito fusion yeast
COc1ccc(-c2nnc3ccc(SC(C)C)nn23)cc1OC,·,·,–,·,·
COCCn1c(CN2CCN(c3cccc(Cl)c3)CC2)nc2c1c(=O)n(C)c(=O)n2C,–,–,–,–,–
Cc1cc(NC(=O)CSc2cc(Cl)ccc2Cl)n(-c2ccccc2)n1,–,–,–,13µM,?
C=CCN(CC=C)C(=O)Cc1ccc(F)cc1,–,–,–,–,–
O=C(CSc1ccc(-c2nc3ccccc3[nH]2)cn1)N1CCN(C(=O)c2ccco2)CC1,14µM,–,–,–,–
COc1ccc(CN(N=O)C2CC(=O)N(c3ccc(OC)cc3)C2=O)cc1 (stereo not given),–,–,–,–,–
COCc1cc(C)nc2oc(C(=O)c3ccccc3)c(N)c12,–,–,–,13µM,–
CCNC(=O)Nc1cc(OC)c(OC)cc1C(=O)O,–,–,–,–,–
CCCCN1C(=O)N2Cc3ccc(C)cc3C2CS1(=O)=O (stereo not given),–,·,·,·,·
COc1ccc(CCNC(=O)c2ccc(CSc3ccc(Cl)cc3)o2)cc1OC,?,·,·,33µM,·
Cc1ccc(C(=O)CCNc2ccc(Br)cc2)o1,–,–,–,–,–
CCOc1ccc(Cl)cc1C1=CC(=O)C[C@H](c2ccc(OC)cc2)C1,–,–,–,–,35µM
COc1ccc(-c2nc3scc(CCNS(=O)(=O)c4cccs4)n3n2)cc1,–,–,·,25.1µM,·
O=C(OCC#CCSc1nnc(-c2cccc3ccccc23)o1)c1ccsc1,–,·,·,·,·
CCCCCn1c(N2CCC(Cc3ccccc3)CC2)nc2c1c(=O)[nH]c(=O)n2C,?,–,–,–,·
O=C(OCc1cn(Cc2cccc(Cl)c2)nn1)N1CCCC1,–,·,·,·,·
CCCCOc1ccc(-c2nnc(-c3ccncc3)o2)cc1,–,–,–,20µM,–
N#Cc1c(-c2ccc(Br)cc2)nc2n(c1=O)CCCS2,–,–,–,?,–
CCCCCCCCNS(=O)(=O)/C=C/c1ccccc1CNC(=O)OC(C)(C)C,–,·,·,·,·
Cc1ccc(-c2onc(C)c2C)cc1S(=O)(=O)NCc1cccs1,–,–,·,16µM,·
CSc1ccc(C(=S)N2CCCCCC2)cc1,–,?,–,11µM,–
COc1ccc(S[C@]2(C(=O)NCC(C)C)CC(=O)N[C@@H]2c2ccc(OC)cc2)cc1,–,·,·,·,·
COc1cccc(SCC2(O)CCN(C(=O)c3ccc(Cl)cc3)CC2)c1,–,?,–,22µM,–
COc1cccc(-c2sc3ccc(OC)cc3c2-c2ccc(OCCN(C)C)cc2)c1,32µM,–,–,–,·
Cc1cccc(Nc2c3c(nc4nncn24)CCC3)c1,–,–,·,17.8µM,·
SMILES,FUS suppressor,Abeta yeast res,aSyn rescue,TDP43 rescue,Mito fusion yeast
CCc1cccc(C)c1NC(=O)COC(=O)C1CCN(S(=O)(=O)c2ccccc2)CC1,–,–,–,–,–
COc1cc2c(NC3CCN(C(C)C)CC3)nc(N3CCCN(C)CC3)nc2cc1OCCCN(C)C,·,·,–,·,·
O=C(Cn1ccn(-c2ccc(F)c(F)c2)c(=O)c1=O)NCCc1ccccc1,–,–,–,–,–
CCc1ccc2occ(CC(=O)Nc3ccc(OC)c(Cl)c3)c2c1,–,–,?,15.8µM,·
O=C(c1ccc2nc(-c3ccccc3)c(-c3ccccc3)nc2c1)N1CCCCC1,–,–,–,35µM,–
Cc1cc(OC(=O)N2CCOCC2)cc(C)c1Cl,–,–,–,–,–
Cc1csc2nc(-c3cccc(NC(=O)c4ccccc4F)c3)cn12,–,–,–,–,·
CC(C)(C)c1ccc(S(=O)(=O)Nc2noc3ccccc23)cc1,–,–,–,20µM,–
CCn1c(CNC(C)=O)nnc1SCC(=O)c1ccc(Br)cc1,–,–,–,–,–
CCOc1ccc(C(=O)NCC(=O)OCc2c(F)cccc2Cl)cc1OCC,–,–,–,–,–
O=S(=O)(Nc1ccc(Cl)cn1)c1ccc(Cl)cc1,–,–,–,11µM,–
O=C(Nc1cccc(NC(=O)c2ccccc2Cl)c1)c1cccs1,–,–,–,22µM,–
Cc1ccc(S(=O)(=O)N(C)CCN(C)c2nc(-c3cccs3)nc3ccccc23)cc1,·,·,–,·,·
Cn1c(-c2ccccc2)cc2ccccc21,–,–,–,–,–
CC(=O)Nc1ccc(-c2csc(Nc3ccc(Cl)cn3)n2)cc1,–,–,–,–,–
CC(C)C1C(=O)N(Cc2cn(CCC3OCCO3)nn2)CCS(=O)(=O)N1Cc1ccc(-c2ccc(F)cc2Cl)cc1 (stereo not given),?,–,?,22µM,·
CCOC(=O)c1noc2ncnc(NCc3ccccc3OC)c12,–,–,·,28µM,·
CC(=O)N1[C@@H]2CC3C4CC=C5C[C@@H](O)CC[C@]5(C)C4CC[C@]3(C)[C@@]21C(C)=O (stereo not given in full),–,–,–,–,22µM
COc1cc2nc(C3CCC3)nc(N3CCN(c4ccccc4OC)CC3)c2cc1OC,·,–,–,–,14µM
CC1CCCCC1N(C(=O)c1cc(C2CC2)on1)C1CCCCC1 (stereo not given),–,·,·,·,·
COc1ccc(-c2cc(-c3ccccc3)nc3ncnn23)cc1,–,–,–,14µM,–
CCC(C)Sc1ccc(-c2nc3ccc(C)cn3c2NCc2ccccc2)cc1OC (stereo not given),?,–,–,–,–
c1c[nH]c(CN2CCN(Cc3ncc[nH]3)CC2)n1,·,–,–,3.98µM,·
CCc1nc2ccc(C(=O)N3CCN(C(=O)c4ccco4)CC3)cn2c1N(C)Cc1cccs1,–,–,–,–,·
Cc1ccccc1NC(=O)COC(=O)c1ccccc1OCC(=O)Nc1ccc(Br)cc1,·,·,–,·,·
SMILES,FUS suppressor,Abeta yeast res,aSyn rescue,TDP43 rescue,Mito fusion yeast
Cc1cc(C)c(S(=O)(=O)NCCn2ccc3ccccc32)c(C)c1,–,?,?,13µM,?
COc1cc(N(C)C)c(OC)cc1/C=C1\C=Cc2ccccc21,·,·,–,·,·
CCc1ccc2occ(CC(=O)NCc3ccccc3)c2c1,–,–,·,11.2µM,·
O=C(NCC1CCCO1)C(c1cccs1)N(Cc1cccs1)C(=O)Cn1nnc(-c2cccs2)n1 (stereo not given),–,–,–,–,–
O=C(c1ccc(F)cc1)C1CCN(C(=S)Nc2ccc(F)cc2)CC1,–,?,–,22µM,–
Cc1ccc(F)cc1C(=O)N1CCCCC1c1cc(C(=O)Nc2ccccc2)no1 (stereo not given),–,–,–,–,·
O=C(O)c1ccc(N/N=C/c2ccc(-c3ccccc3)cc2)cc1,–,–,–,5.62µM,–
C[C@H]1[C@@H](NC(=O)Cc2ccsc2)CC[C@@]23CCCN2C(=O)CCC[C@@H]13,–,·,·,·,·
COC(=O)[C@@H]1[C@H](O[Si](C)(C)C(C)(C)C)C2OC2C[C@H]1S(=O)(=O)c1ccccc1 (stereo not given in full),–,·,·,·,·
